Sfp PPTase inh: inhibitors of Bacillus subtilis Sfp phosphopantetheinyl transferase; Biochemical Sfp PPTase activity, qHTS; Potency, µM, actives largely listed as inhibitors; 3.5% of 310,000 active; AID 1490;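 also: the enzyme is Sfp with the accession as filed and its product quenches rhodamine fluorescence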
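Step 1, compound plus 15 nM Sfp-PPTase, 15 min, room temperature. Step 2, add rhodamine-CoA (5 uM) and BHQ-2-YbbR (12.5 uM). Step 3, read 525/598 nm fluorescence at 0 and 30 min.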
HP1b binding inh: HP1-beta chromodomain-methylated histone interaction inhibition. AlphaScreen HP1-beta / biotin-H3K9me3 peptide binding. Potency, µM (series often up to 114 µM), usual class: inhibitors. 0.56% of 390,000 active; also: nearly all actives have a fitted effect of over 70% in size
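AlphaScreen: HP1-beta (50 nM) preformed 30 min with biotin-H3(1-18)K9me3 peptide (50 nM) in PBS pH 7.4, 0.01% Tween-20. Compound added for 30 min at RT, then streptavidin donor/nickel chelate acceptor beads (10 ug/mL) for 30 min.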
L3MBTL1 inh: blocks human L3MBTL1 | Q9Y468 | AlphaScreen L3MBTL1–H3K9me1 peptide binding | Potency, µM (highest dose often 57.1 µM), usual class: inhibitors | 0.66% of 230,000 active | AID 485360; also: nearly all actives have a fitted effect of over 60% in size
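Read-out is AlphaScreen signal from streptavidin donor and nickel chelate acceptor beads (10 ug/mL final each) bridging L3MBTL1 (50 nM) and biotinylated K9-monomethylated H3(1-15) peptide (75 nM), after 30 min compound exposure at room temperature.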
JMJD2A Tudor inh: inhibitors of human JMJD2A Tudor domain. 4.4% of 390,000 active. AlphaScreen JMJD2A-Tudor / H3K4me3 peptide binding. Potency, µM (titrated, usually from 114 µM), usual class: inhibitors. O75164; also: nearly all actives have a fitted effect of over 50% in size
BAZ2B inh: BAZ2B (human) inhibition; Potency, µM (top dose mostly 114 µM), usual class: inhibitors; AlphaScreen BAZ2B-H3K14Ac peptide displacement; 4.4% of 360,000 active; AID 504333; also: nearly all actives have a fitted effect of over 60% in size
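Compounds, titrated to a top concentration of 110 uM, were incubated 30 min at room temperature with preformed BAZ2B/acetyl-K14 H3 peptide complex (50 nM each). Proximity signal was measured by AlphaScreen after 20 min with beads.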
G9a block: inhibitors of human histone lysine methyltransferase G9a. Q96KQ7. G9a H3K9 monomethylation, AlphaScreen, 2 h. Potency, µM (doses to about 102 µM), hits mostly inhibitors. 8.8% of 350,000 active. AID 504332; also: nearly all actives have a fitted effect of over 75% in size
Target sequence (Q96KQ7 913-1193 limits assumed): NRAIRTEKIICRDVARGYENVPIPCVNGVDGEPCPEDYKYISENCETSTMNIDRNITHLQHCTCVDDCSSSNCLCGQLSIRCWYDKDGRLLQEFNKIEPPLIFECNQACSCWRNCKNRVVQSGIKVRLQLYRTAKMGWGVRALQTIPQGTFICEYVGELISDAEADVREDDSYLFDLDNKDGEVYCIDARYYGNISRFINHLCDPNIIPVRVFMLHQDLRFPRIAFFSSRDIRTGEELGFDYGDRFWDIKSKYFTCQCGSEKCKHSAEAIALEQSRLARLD
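Readings reflect AlphaScreen signal from monomethyl-H3K9 antibody detection. HMT at 20 nM; substrate b-H3K9 500 nM; cofactor SAM 20 uM; 2 h RT reaction; compounds tested as titrations in qHTS with 15 min preincubation.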
Hits are given with their value; n = inactive; u = inconclusive; x = no result shown; [ ] = another dose, or the depositor's remark. A selection: hits, their analogues and other compounds. The true share with any hit is near 12%. Calls follow the shape of the dose curve; as a rule, active = well fitted curve in the direction sought with a large enough effect; inconclusive = small, poorly fitted or top-dose-only effect, or another doubt; inactive = no such curve, though single readings can be large; an effect the other way counts as inactive or inconclusive.

SMILES | Sfp PPTase inh | HP1b binding inh | L3MBTL1 inh | JMJD2A Tudor inh | BAZ2B inh | G9a block
O=S(=O)(c1ccc(Cl)cc1)N1CCSC1c1ccco1 (centres undefined) | n | n | n | n | n | n
Cc1nc2sc(C(c3ccco3)N3CC(C)OC(C)C3)c(O)n2n1 (centres undefined) | 25.1µM | n | n | n | n | 25.1µM
C[C@@H]1CC2C3CCC4=CC(=O)C=C[C@]4(C)[C@@]3(F)[C@@H](O)C[C@]2(C)[C@@]1(O)C(=O)COC(=O)c1cccc(S(=O)(=O)O)c1 (some centres undefined) | n | x | x | x | x | n[12.7 µM]
CC1(O)C(=O)C=C2C=C(CCCCOCc3ccccc3)OC=C2C1=O (centres undefined) | n | x | x | x | x | x
CCN1C=C(Cc2ccc(F)cc2)C2=C(C1)C(c1ccc(F)cc1)C(C#N)=C(N)O2 (centres undefined) | n | n | x | 50µM | u | u
CC(C)c1ccc2oc(-c3ccc(NC(=O)c4ncn[nH]4)cc3)nc2c1 | n | n | u | 40µM | 35µM | n[12.7 µM]
CC(=O)Cc1nsc(Nc2cccc(C)c2)n1 | n | n | n | n | n | n
Cc1ccc(S(=O)(=O)N2CCN(c3nc(-c4cccs4)nc4ccccc34)CC2)c(C)c1 | x | n | x | n | x | x
CC(=O)NCc1ccc(S(=O)(=O)NC(C(=O)O)C(C)C)cc1 (centres undefined) | n | n | n | n | n | u
Cc1cc2cc(C(=O)N3CCc4c([nH]c5ccccc45)C3c3ccccn3)ccc2o1 (centres undefined) | n | n | x | 35.5µM | 39.8µM | u
Cc1n[nH]c(=S)n1-c1ccccc1 | n | n | n | 89µM | n | x
Cc1ccc(-n2nc3c(=O)n(C(C)C(=O)NCCC4=CCCCC4)nc(C)c3c2C)cc1 (centres undefined) | n | n | x | 45µM | n | n
O=C(N/N=C/c1sc(=O)n(Cc2ccc(Br)cc2)c1Cl)c1ccco1 | n | n | x | u | 89µM | n[0.0925 µM]
CC12COC3(P(=O)(c4ccccc4)c4ccccc4)CC1CCC23CP(=O)(c1ccccc1)c1ccccc1 (centres undefined) | n | n | n | n | 70.8µM | u
CN(CCc1ccccn1)C(=O)CC1C(=O)NCCN1Cc1ccc(-c2ccccc2)cc1 (centres undefined) | 50µM | n | n | n | n | 56µM
CCOc1ccccc1CNC(=O)c1cc2oc3ccccc3c2n1C | n | n | x | u | n | n
CC1CCCN(CCCOc2ccc(Cl)cc2Br)C1 (centres undefined) | n | u | n | 22µM | n | 10µM
Cc1ccc(OCCCSc2nc(-c3ccc(C(C)(C)C)cc3)nc3cc(=O)[nH]n23)cc1C | x | u | x | 25µM | 45µM | n
CCOC(=O)c1c(C)[nH]sc1=S | u | u | n | 25µM | n | 3.5µM
CC1(c2ccccc2)NC(=O)N(CC(=O)NCc2cccc(Cl)c2)C1=O (centres undefined) | n | n | x | n | n | n
Cc1cc(=O)n(C(C)C(=O)NCc2ccccc2Cl)c2c1c(C)nn2-c1ccccc1 (centres undefined) | x | n | x | n | n | n
S=c1[nH]nc(-c2ccccn2)n1/N=C/c1ccccc1 | 40µM | n | u | 2.8µM | 11µM | u
CN(Cc1cnn(Cc2ccccc2)c1)C(=O)CN=C1NS(=O)(=O)c2ccccc21 | x | n | n | n | n | n[12.7 µM]
Nc1cc(C(=O)OCC(=O)N2CCC(Cc3ccccc3)CC2)ccc1Cl | x | n | n | n | n | n[12.7 µM]
